Reference: PubChem BioAssay
Activity calls are given as the source filed them. Unless noted, the rule behind the calls is not given here.

Tests used:
[1] = A549 cell viability effects, profiling panel, calcein-AM fluorescence, 48 h, basal (AID 1162); conditions: higher = more signal; note: test concentration not given here
[2] = adipocyte viability effects, profiling panel, cell-based, 3T3-L1 adipocytes, calcein-AM fluorescence, 48 h, basal (AID 1163); conditions: 3T3-L1 adipocytes viability, higher = more signal; note: test concentration not given here
[3] = HepG2 cell viability effects, profiling panel, calcein-AM fluorescence, 48 h, basal (AID 1164); conditions: higher = more signal; note: test concentration not given here
[4] = MM1S cell viability effects, profiling panel, calcein-AM fluorescence, 48 h, basal (AID 1165); conditions: higher = more signal;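 note: viability of MM1S multiple myeloma cells under basal unstimulated conditions; test concentration not given here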
[5] = basal RPMI8226 viability, no added stimulus, profiling panel, cell-based, calcein-AM fluorescence, 48 h, PK04 Diversity Set (AID 1166); conditions: RPMI8226 myeloma viability, higher = more signal;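 note: cells grown under basal conditions without added stimulus; test concentration not given here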
[6] = basal HepG2 mitochondrial membrane potential changes, profiling panel, cell-based, JC-1 fluorescence, 24 h, 100 nL compound (AID 1167); conditions: higher = more signal; note: test concentration not given here
[7] = basal 3T3-L1 adipocyte mitochondrial potential changes, profiling panel, cell-based, JC-1 fluorescence, 3T3-L1 adipocytes, 24 h, 100 nL compound (AID 1168); conditions: JC-1 mitochondrial fluorescence, higher = more signal, called active from +8 up or from −8 down; note: test concentration not given here
[8] = basal RPMI8226 mitochondrial membrane potential changes, profiling panel, cell-based, JC-1 fluorescence, 24 h, 100 nL compound (AID 1169); conditions: RPMI8226 myeloma, JC-1 mitochondrial potential fluorescence, higher = more signal; note: test concentration not given here
[9] = basal MM1S mitochondrial membrane potential changes, profiling panel, cell-based, JC-1 fluorescence, 24 h, 100 nL compound (AID 1170); conditions: higher = more signal; note: test concentration not given here
[10] = A549 lung cancer cell viability effects, profiling panel, resazurin fluorescence, 24 h, PK04 Diversity Set (AID 1171); conditions: higher = more signal, called active from +8 up or from −8 down; note: test concentration not given here
[11] = HepG2 liver cancer cell viability effects, profiling panel, resazurin fluorescence, 24 h, PK04 Diversity Set (AID 1172); conditions: higher = more signal; note: test concentration not given here
[12] = basal S. cerevisiae growth modulation, no modifier, primary screen, OD600, strain BY4716, 24 h, basal condition (AID 1173); conditions: OD600, 24 h, higher = more signal, called active from +8 up or from −8 down
[13] = MM1S myeloma cell viability, profiling panel, resazurin fluorescence, basal, 24 h, PK04 Diversity Set (AID 1174); conditions: higher = more signal, called active from +8 up or from −8 down;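 note: MM1S multiple myeloma cell line; test concentration not given here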
[14] = molecular target: Dihydroorotate dehydrogenase (quinone), mitochondrial (Plasmodium falciparum (isolate 3D7)) (UniProt Q08210); assay: PfDHODH enzyme inhibitors, primary screen, biochemical, C-terminal His tag, absorbance 600 nm (AID 1175); conditions: DCIP absorbance 600 nm, higher = more signal, called active from +8 up or from −8 down;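 note: recombinant parasite enzyme with a five histidine tag at its C terminus; test concentration not given here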
[15] = P. aeruginosa biofilm formation inhibitors, primary screen, strain PAO1, LB-PBS medium, absorbance 600 nm (AID 1176); note: test concentration not given here; conditions: P. aeruginosa PAO1 growth/biofilm, A600, 12 h; higher = more signal
[16] = S. cerevisiae RM11-1a growth modifiers, primary screen, strain RM11-1a, OD600, basal, 24 h (AID 1177); conditions: OD600, 24 h, higher = more signal, called active from +8 up or from −8 down;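 note: cultures grown under basal conditions with no added stressor; test concentration not given here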
[17] = E. coli acrAB mutant growth effects, primary screen, E. coli filamentation inducers, strain DRC39, OD650, 24 h (AID 1178); conditions: higher = more signal, called active from +8 up or from −8 down;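 note: growth measured as culture turbidity by optical density at 650 nm; test concentration not given here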
[18] = E. coli acrAB mutant growth effects, primary screen, E. coli filamentation inducers, strain DRC39, OD650, 48 h (AID 1179);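 note: screen aims at cell division blockers that make cells filament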; conditions: E. coli DRC39 delta-acrAB growth, higher = more signal, called active from +8 up or from −8 down
[19] = RPMI8226 myeloma cell viability, profiling panel, resazurin fluorescence, basal, 24 h, PK04 Diversity Set (AID 1180); conditions: higher = more signal;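 note: RPMI8826 multiple myeloma cell line at 5000 cells per well; test concentration not given here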
[20] = molecular target: E3 ubiquitin-protein ligase XIAP (Homo sapiens) (UniProt P98170); assay: XIAP binders, primary screen, biophysical, small-molecule microarray, fluorescence 635 nm (AID 1181); conditions: small-molecule microarray binding, higher = more signal;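 note: score merges 667 nm emission and signal to noise over triplicate slides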
E3 ubiquitin-protein ligase XIAP (Homo sapiens), sequence (P98170 whole entry, looked up): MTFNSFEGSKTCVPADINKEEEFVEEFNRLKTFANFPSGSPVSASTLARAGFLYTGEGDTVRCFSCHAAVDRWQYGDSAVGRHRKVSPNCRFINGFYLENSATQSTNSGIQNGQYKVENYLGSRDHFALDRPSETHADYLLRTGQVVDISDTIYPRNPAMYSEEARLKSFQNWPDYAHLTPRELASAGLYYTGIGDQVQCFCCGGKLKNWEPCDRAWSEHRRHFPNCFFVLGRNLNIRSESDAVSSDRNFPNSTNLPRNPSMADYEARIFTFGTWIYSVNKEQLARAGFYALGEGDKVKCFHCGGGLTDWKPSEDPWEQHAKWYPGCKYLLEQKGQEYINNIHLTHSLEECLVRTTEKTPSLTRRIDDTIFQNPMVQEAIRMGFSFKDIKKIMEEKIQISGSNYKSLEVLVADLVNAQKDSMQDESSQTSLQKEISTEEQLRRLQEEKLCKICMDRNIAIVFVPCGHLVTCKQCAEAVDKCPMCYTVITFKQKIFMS

Dihydroorotate dehydrogenase (quinone), mitochondrial (Plasmodium falciparum (isolate 3D7)), sequence (Q08210 whole entry, looked up): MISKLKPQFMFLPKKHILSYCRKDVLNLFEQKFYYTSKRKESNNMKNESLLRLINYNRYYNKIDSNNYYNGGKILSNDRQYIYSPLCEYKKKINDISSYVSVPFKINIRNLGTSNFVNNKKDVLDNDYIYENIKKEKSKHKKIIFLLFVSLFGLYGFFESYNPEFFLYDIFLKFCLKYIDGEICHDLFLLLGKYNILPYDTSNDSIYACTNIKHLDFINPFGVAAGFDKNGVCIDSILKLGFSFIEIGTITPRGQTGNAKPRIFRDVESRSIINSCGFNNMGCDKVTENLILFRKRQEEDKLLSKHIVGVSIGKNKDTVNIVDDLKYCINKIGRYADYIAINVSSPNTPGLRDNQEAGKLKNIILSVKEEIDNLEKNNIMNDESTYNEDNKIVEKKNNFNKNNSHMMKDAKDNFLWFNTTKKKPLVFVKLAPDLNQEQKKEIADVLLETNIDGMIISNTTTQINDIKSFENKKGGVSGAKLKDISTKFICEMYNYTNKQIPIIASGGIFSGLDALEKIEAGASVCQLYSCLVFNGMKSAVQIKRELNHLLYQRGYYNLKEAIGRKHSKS

SMILES | z-score [1] | z-score [2] | z-score [3] | z-score [4] | z-score [5] | z-score [6] | z-score [7] | z-score [8] | z-score [9] | z-score [10] | z-score [11] | z-score [12] | z-score [13] | composite z-score [14] | z-score [15] | z-score [16] | z-score [17] | z-score [18] | z-score [19] | composite z-score [20]
C#C[C@H](O[Si](C#Cc1ccccc1)(C(C)C)C(C)C)c1ccccc1 | -1.62 | -0.653 | -1.47 | -2.94 | -1.91 | -2.74 | -0.448 (inactive) | -0.154 | -1.48 | -0.912 (inactive) | -0.271 | -17.7 (active) | -0.633 (inactive) | -0.203 (inactive) | 0.738 (inactive) | -11.8 (active) | -0.329 (inactive) | 0.127 (inactive) | -0.533 | 0.0049
O=C(CS)NCCCCCCNC(=O)[C@@H]1C[C@@H]2C(=O)N[C@@H](Cc3ccccc3)C(=O)N2[C@@H]1c1ccc(O)cc1 | -0.401 | 0.861 | -0.963 | -0.0227 | 0.612 | -1.67 | -0.654 (inactive) | -0.208 | -0.716 | -0.226 (inactive) | -0.306 | 0.636 (inactive) | 0.0515 (inactive) | 0.224 (inactive) | -0.239 (inactive) | 0.809 (inactive) | -0.288 (inactive) | -0.889 (inactive) | -0.518 | 0.0518
CO[C@H]1O[C@H](CO)[C@@H](OC(=O)Nc2ccc3c(c2)OCO3)[C@H](OC(=O)Nc2ccccc2)[C@@H]1OC(=O)Nc1ccccc1 | -0.279 | -0.0955 | -1.27 | -2 | -1.66 | -1.17 | 0.157 (inactive) | -0.611 | -0.191 | -1.57 (inactive) | -0.671 | -0.328 (inactive) | -1.24 (inactive) | -0.0612 (inactive) | 0.345 (inactive) | 1.13 (inactive) | 0.399 (inactive) | -0.409 (inactive) | -0.682 | 0.319
C=CC[C@]1(C(=O)O)N=C(c2ccc(OCCCO)cc2)O[C@H]1c1ccccc1N=[N+]=[N-] | 0.144 | 0.722 | -0.489 | -2.19 | -0.0144 | 0.0206 | 0.504 (inactive) | -0.837 | -0.783 | 0.909 (inactive) | 0.912 | -0.761 (inactive) | 0.777 (inactive) | 0.589 (inactive) | -1.1 (inactive) | 1.21 (inactive) | 2.63 (inactive) | 1.65 (inactive) | 0.248 | -0.0095
CCOC(=O)C[C@H]1[C@H](OC(=O)Cc2ccc3c(c2)OCO3)[C@@H](NC(=O)c2ccc3ccccc3c2)c2cc(OCCCO)ccc2N1C(=O)Cc1ccc(OC)cc1 | 1.55 | 1.08 | 1.56 | 0.956 | 0.41 | 1.66 | -0.14 (inactive) | -0.384 | -1.1 | -0.654 (inactive) | 0.329 | -0.566 (inactive) | -0.162 (inactive) | -1.09 (inactive) | 0.0642 (inactive) | -1.66 (inactive) | 0.37 (inactive) | 1.11 (inactive) | 0.202 | -0.0151
C=C[C@H](OC)[C@@H](OC(=O)Nc1ccc(SC)cc1)c1ccc(OC)c(O)c1 | 1.73 | 0.182 | 0.907 | 0.898 | 0.524 | 0.163 | 1.15 (inactive) | 0.412 | 0.761 | 0.595 (inactive) | 1.06 | -1.14 (inactive) | 0.7 (inactive) | -0.768 (inactive) | – | -1.55 (inactive) | 1.51 (inactive) | 1.93 (inactive) | 0.933 | -0.0773
C[N+](C)(C)CCCCNC(=O)[C@@H]1C[C@@H]2C(=O)N3CCC[C@H]3C(=O)N2[C@@H]1c1cccc(OCCO)c1 | 0.668 | 1.05 | -0.954 | -0.732 | -0.179 | 0.428 | 0.971 (inactive) | 0.252 | 0.791 | -0.141 (inactive) | 0.0931 | 0.0521 (inactive) | 0.982 (inactive) | -31.2 (active) | – | -1.27 (inactive) | 0.497 (inactive) | 0.0567 (inactive) | 0.947 | -0.0619
[N-]=[N+]=Nc1ccccc1C[C@@]1(C(=O)N2CCOCC2)N=C(c2ccc(OCCCO)cc2)O[C@@H]1c1ccccc1N=[N+]=[N-] | -0.71 | 0.271 | -1.19 | -3.45 | -4.53 | 0.925 | 1.98 (inactive) | -1.23 | -1.54 | -1.32 (inactive) | -0.133 | -2.54 (inactive) | -1.93 (inactive) | -0.489 (inactive) | – | 0.0278 (inactive) | 1.08 (inactive) | 0.115 (inactive) | -3.91 | -0.256
O=C1c2ccccc2[C@](Cc2ccccc2I)(C(=O)NCc2ccccc2)[C@H](c2ccc(CO)cc2)N1Cc1ccccc1C(F)(F)F | 0.582 | 1.06 | 0.185 | -0.698 | 0.0474 | 1.11 | 0.789 (inactive) | 0.467 | 0.463 | 0.584 (inactive) | 0.716 | -0.712 (inactive) | 1.32 (inactive) | 0.309 (inactive) | – | 0.758 (inactive) | 0.0438 (inactive) | 0.0442 (inactive) | 1.21 | -0.17
